Screening results as filed in PubChem.
Only some compounds are listed: those with a hit (about 1.3% of all), similar ones and a draw of the others.
MEX-5 binding – MEX-5 zinc finger RNA-binding disruptors – biochemical, C. elegans, fluorescence polarization, MLPCN library, primary screen; MEX-5/FITC-TCR2 RNA binding; stronger effect = lower value; Zinc finger protein mex-5 (Caenorhabditis elegans), Q9XUB2; activity score (negative = inhibition of binding), % at 10 µM; 0.38% of 300,000 active;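 active means inhibition past about -25% in most replicates, and total fluorescence under double the plate's negative control median, limit read from the data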;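 further: 0% = DMSO and -100% = 5 µM competing unlabeled TCR2 RNA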
Target sequence (Q9XUB2 whole entry, looked up): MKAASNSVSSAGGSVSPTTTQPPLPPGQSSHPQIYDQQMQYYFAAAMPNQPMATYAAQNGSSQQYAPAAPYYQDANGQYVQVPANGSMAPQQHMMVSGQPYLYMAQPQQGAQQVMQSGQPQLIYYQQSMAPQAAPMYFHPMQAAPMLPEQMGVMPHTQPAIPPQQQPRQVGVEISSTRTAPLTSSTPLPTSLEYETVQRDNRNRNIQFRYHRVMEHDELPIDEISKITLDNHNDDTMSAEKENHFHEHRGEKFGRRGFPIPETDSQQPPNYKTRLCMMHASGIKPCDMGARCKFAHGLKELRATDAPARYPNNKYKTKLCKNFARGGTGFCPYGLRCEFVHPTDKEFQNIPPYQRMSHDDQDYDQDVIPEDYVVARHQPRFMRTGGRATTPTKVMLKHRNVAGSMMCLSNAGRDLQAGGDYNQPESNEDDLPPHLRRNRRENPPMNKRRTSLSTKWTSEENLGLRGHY
eLon inh – inhibitors of E. coli Lon protease, primary screen, biochemical, fluorescence polarization; P0A9M0; purified E. coli Lon protease; inhibition, % at 7.94 µM; 0.42% of 360,000 active; in the data active means inhibition above about 13%, passing the limit was not always enough;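 further: 0% = enzyme with probe and DMSO and 100% = no enzyme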
Bcl-xL primary – inhibitors of human Bcl-xL, primary screen, biochemical, fluorescence polarization, HTS. 0.7% of 320,000 active. Bcl-2-like protein 1 (Homo sapiens), Q07817. inhibition, % at 10.9 µM. GST-Bcl-xL / FITC-Bim BH3 peptide fluorescence polarization;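 active means inhibition above the mean of all tested compounds plus 3 SD, cutoff set per campaign, cut at about 30% in these data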;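 further: 0% = DMSO wells and 100% = unlabeled Bim-BH3 peptide competitor; inhibitors lower millipolarization by displacing the labeled peptide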
EBV gp42 block – Epstein-Barr virus gp42 inhibitors, primary screen, biochemical, uHTS, fluorescence polarization; Fluorescence polarization binding assay, mP read-out; 0.42% of 220,000 active; Glycoprotein 42 (Epstein-Barr virus (strain AG876)), Q1HVG2; inhibition, % (tested at 21.74 µM); in the data active means inhibition above about 50%
GLD-1 RNA inh – GLD-1/TGE RNA complex disruptors, primary screen, biochemical, fluorescence polarization; Female germline-specific tumor suppressor gld-1 (Caenorhabditis elegans), Q17339; purified GLD-1 + fluorescein TGE RNA; inhibition, % at 5.96 µM; 0.44% of 320,000 active;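 active means percent inhibition above a per-plate cutoff, the plate mean of test compounds plus 3 SD, cut at about 30% in these data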;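 further: 0% = DMSO wells with GLD-1 and probe and 100% = wells lacking GLD-1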
eLon confirm – E. coli Lon protease inhibitor retest, confirmation, biochemical, fluorescence polarization; AID 602230, 2012; purified E. coli Lon; 31% of 1,400 active; shares compounds with eLon inh; inhibition, % at 7.94 µM; in the data active means inhibition above about 16%;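 further: 0% = enzyme with probe and DMSO and 100% = no enzyme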
Starred values were filed as active, the others as inactive; ! = not active in a repeat.

`O=C1c2ccccc2C(=O)N1SC1CCCCC1` gave MEX-5 binding 0.7, eLon inh 18.6*, Bcl-xL primary 6.4, EBV gp42 block -39.3, GLD-1 RNA inh 2.2 and eLon confirm -65.0.
Screening O=[N+]([O-])c1cc(CN2CCN(c3cccc(C(F)(F)F)c3)CC2)c2cccnc2c1O returned MEX-5 binding 0.0, Bcl-xL primary 2.5, EBV gp42 block -6.6 and GLD-1 RNA inh -8.3.
CCC(C)c1ccc(NC(=O)COC(=O)CCNS(=O)(=O)c2cccs2)cc1 (stereo unspecified) was read as eLon inh 25.9*, GLD-1 RNA inh 2.2 and eLon confirm 45.1*.
For CCC/C(=N/NC(=O)c1nnn(-c2nonc2N)c1CN1CCCCC1)c1ccccc1 the results were MEX-5 binding 0.1, eLon inh 13.3*, Bcl-xL primary 2.1, GLD-1 RNA inh 1.6 and eLon confirm -15.3.
Screening COc1cc(C(=O)NC2CCN(CC(=O)Nc3cccc(C)c3C)CC2)cc(OC)c1OC returned MEX-5 binding -1.0, eLon inh -10.3, Bcl-xL primary 3.6 and GLD-1 RNA inh -10.8.
For O=C(NCc1ccccc1C(F)(F)F)c1cccc2c1C(=O)c1ccc(N3CCCCC3)cc1S2(=O)=O the results were eLon inh -21.2 and GLD-1 RNA inh -16.4.
Nc1ccc(-c2nc3ccc([N+](=O)[O-])cc3[nH]2)cc1 was read as MEX-5 binding 0.7, eLon inh -8.3, Bcl-xL primary 2.9, EBV gp42 block -4.0 and GLD-1 RNA inh 3.7.
For CCCCCC(=O)N1C[C@H](O)[C@@H](n2cc(C3CC3)nn2)C[C@@H]1c1ccc(C)cc1 the results were eLon inh 1.5.
`CCOC(=O)c1c(NC(=O)c2ccc(N3C(=O)[C@@H]4[C@H](C3=O)[C@H]3C=C[C@@H]4C3)cc2)sc2c1CCCC2` gave MEX-5 binding 1.0, eLon inh -7.0, Bcl-xL primary -2.3, EBV gp42 block -10.7 and GLD-1 RNA inh -3.5.
For CCN(CC)c1ccc(N=Nc2nn(C)c(C)c2[N+](=O)[O-])cc1 the results were MEX-5 binding 0.1, eLon inh 0.7, Bcl-xL primary 0.5, EBV gp42 block -16.2 and GLD-1 RNA inh -2.0.
Screening CCN(C(=O)CSc1nnc2c3ccccc3n(CC)c2n1)C1CCS(=O)(=O)C1 (stereo unspecified) returned MEX-5 binding 0.1, eLon inh -11.3, Bcl-xL primary 3.6, EBV gp42 block 3.4 and GLD-1 RNA inh 4.6.
Screening CCc1ccc(C(=O)C(C)OC(=O)C2COc3ccccc3O2)cc1 (stereo unspecified) returned MEX-5 binding 1.4, eLon inh -16.7, Bcl-xL primary 1.4, EBV gp42 block -5.5 and GLD-1 RNA inh 1.3.
Screening CN1CCc2c(sc3c2c(=O)n(-c2ccc(Cl)cc2)c2nncn32)C1 returned MEX-5 binding -0.4, eLon inh -12.5, Bcl-xL primary 8.3, EBV gp42 block -1.9 and GLD-1 RNA inh 3.6.
Screening c1ccc(CSc2nnnn2-c2ccc3c(c2)OCCO3)nc1 returned MEX-5 binding -0.6, eLon inh 30.5*, Bcl-xL primary -3.9, EBV gp42 block -11.2, GLD-1 RNA inh 1.1 and eLon confirm -3.9.
CN1CCc2cc3c(c4c2[C@H]1[C@H](O)c1ccccc1-4)OCO3 was read as MEX-5 binding -84.5*, eLon inh 58.9*, Bcl-xL primary 110.8*, EBV gp42 block 58.7*, GLD-1 RNA inh 47.9* and eLon confirm 26.6*.
For COc1ccc(C2NC(=S)NC(O)(C(F)(F)F)C2C(=O)c2cccs2)cc1 (stereo unspecified) the results were MEX-5 binding -0.9, eLon inh -4.3, Bcl-xL primary 9.2, EBV gp42 block 1.1 and GLD-1 RNA inh 2.6.
C/C(N)=C(/C#N)C(=O)COC(=O)C1Cc2ccccc2CN1S(C)(=O)=O (stereo unspecified) was read as MEX-5 binding 1.2, eLon inh 16.0*!, Bcl-xL primary 0.0, EBV gp42 block 0.6, GLD-1 RNA inh 6.3 and eLon confirm 1.8.
`Cc1cccc(S(=O)(=O)N2CCn3cccc3C2C)c1` (stereo unspecified) gave eLon inh 2.5, Bcl-xL primary 1.3 and GLD-1 RNA inh 1.9.
`COc1cc(/C=N/NC(=O)C2=NNC(=O)C2C)ccc1O` (stereo unspecified) gave MEX-5 binding -17.8, eLon inh -4.1, Bcl-xL primary 7.7, EBV gp42 block -8.1 and GLD-1 RNA inh 3.5.
N#Cc1ccc(S(=O)(=O)NC2CC2)cc1 was read as MEX-5 binding -0.8, eLon inh 19.6*, Bcl-xL primary 3.0, GLD-1 RNA inh 2.2 and eLon confirm 41.6*.
`COc1cccc(S(=O)(=O)N(C)C[C@H]2OCc3cnnn3CCCC(=O)N([C@@H](C)CO)C[C@H]2C)c1` gave eLon inh -19.3.
O=C(COC(=O)C1CC(O)CN1S(=O)(=O)c1ccc(Cl)cc1)c1cccc(Cl)c1 (stereo unspecified) was read as MEX-5 binding -7.3, eLon inh 71.8*, Bcl-xL primary 5.9, EBV gp42 block 3.9, GLD-1 RNA inh 1.9 and eLon confirm -19.1.
`Cc1ccc(-c2nc3ncccc3o2)cc1NC(=O)c1ccccc1` gave MEX-5 binding -4.2, eLon inh -7.7, Bcl-xL primary 0.9, EBV gp42 block 0.3 and GLD-1 RNA inh -1.7.
Cc1ccc(S(=O)(=O)NCc2ccc3c(c2)cc(C)n3C)cc1 was read as MEX-5 binding 3.7, eLon inh 16.3*, Bcl-xL primary 14.7, EBV gp42 block -1.8, GLD-1 RNA inh 25.4 and eLon confirm -1.8.
`Nc1nnc2cc(Br)ccc2n1` gave eLon inh 65.9* and eLon confirm 32.9*.
`CCCCN(C(=O)c1cc2ccccc2o1)c1c(N)n(CC(C)C)c(=O)[nH]c1=O` gave MEX-5 binding 1.3, eLon inh 16.8, Bcl-xL primary 1.7, EBV gp42 block -10.8 and GLD-1 RNA inh 6.1.
Screening CCOc1ccccc1N(CC)C(=O)c1ccc2c(=O)n3c(nc2c1)CCCCC3 returned MEX-5 binding 3.1, eLon inh 20.9*, Bcl-xL primary 2.3, GLD-1 RNA inh 4.8 and eLon confirm -3.2.
`Nc1nc(-c2ccccc2)ns1` gave eLon inh -5.4.
Cc1ccc(OCC(=O)N2CCN(S(C)(=O)=O)CC2)cc1 was read as MEX-5 binding -0.4, eLon inh 50.4*, Bcl-xL primary -3.0, EBV gp42 block -10.4, GLD-1 RNA inh 6.1 and eLon confirm -7.0.
`O=C(CCCn1c(=O)c2sccc2n(Cc2cc(=O)n3ccccc3n2)c1=O)NCc1ccco1` gave MEX-5 binding 0.6, eLon inh 15.4*, Bcl-xL primary -0.4, EBV gp42 block -6.7, GLD-1 RNA inh 6.4 and eLon confirm 0.5.
`O=C(Nc1ccccc1)OCC1COC(c2ccccc2)(c2ccccc2)O1` (stereo unspecified) gave eLon inh -4.0.
